HEK293 tox: cytotoxic compounds in HEK 293 cells; HEK 293 viability, ATP luminescence (CellTiter-Glo), 48-72 h; Potency, µM (series often up to 115 µM), for inactives: at the top dose activity change, negative = cytotoxicity, usual class: inhibitors; 94,000 tested, 6.6% active; also: nearly all actives have a fitted effect of over 60% in size
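HEK 293 seeded at 250 cells/well receive compound via pintool. After 48 or 72 hr at 37 degree Celsius, 5% CO2 and 95% humidity, CellTiter-Glo is dispensed and luminescence read following 10 min at room temperature.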
NIH3T3 tox: NIH 3T3 cell cytotoxicity; Potency, µM (doses to about 96.7 µM), for the others: top-dose activity change, negative = cytotoxicity, usual class: inhibitors; NIH 3T3 viability, CellTiter-Glo ATP luminescence, 48-72 h; 94,000 tested, 4.3% active; AID 1345082; also: nearly all actives have a fitted effect of over 55% in size
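Mouse fibroblast NIH 3T3 cells, 400 per well, received compound via pintool and were incubated for 48 or 72 hr prior to CellTiter-Glo ATP luminescence measurement.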
hNpr1 antagonist: blocks ANP-stimulated signaling of human Npr1 receptor; HEK293 hNpr1 GloSensor cGMP, ANP-stimulated luminescence; 76,000 tested, 1.6% active; P16066; Potency, µM (top dose mostly 46.3 µM), without a hit: at the top dose activity change, negative = inhibition, usual class: inhibitors; calls by dose curve; also: nearly all actives have a fitted effect of over 60% in size
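Compound pre-incubated 30 min at room temperature on GloSensor-loaded HEK293 cells stably carrying hNpr1 and the pGS-40F cGMP biosensor. Stimulation uses hNppA at 0.1 nM final; luminescence is taken at baseline and 20 min post-agonist.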
Luciferase inh: blocks purified firefly luciferase enzyme activity; Potency, µM (top dose mostly 115 µM), usual class: inhibitors; AID 1347043; purified P. pyralis luciferase, luminescence, biochemical; 76,000 tested, 2.5% active; P08659; also: nearly all actives have a fitted effect of over 65% in size
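FLuc 10nM, D-luciferin 10uM, ATP 10uM, Mg acetate 10mM, Tris acetate pH 7.5, Tween/BSA; cpd qHTS; enzyme added last; CCD luminescence.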
GPT2 inhibitor: GPT2 alanine aminotransferase inhibition; Recombinant GPT2, coupled pyruvate oxidase/HRP Amplex Red fluorescence; Potency, µM (top dose mostly 57.7 µM), for the others: top-dose activity change, negative = inhibition, most hits filed as inhibitors; 100,000 tested, 0.25% active; also: nearly all actives have a fitted effect of over 60% in size
Target sequence (Q8TD30 whole entry, looked up): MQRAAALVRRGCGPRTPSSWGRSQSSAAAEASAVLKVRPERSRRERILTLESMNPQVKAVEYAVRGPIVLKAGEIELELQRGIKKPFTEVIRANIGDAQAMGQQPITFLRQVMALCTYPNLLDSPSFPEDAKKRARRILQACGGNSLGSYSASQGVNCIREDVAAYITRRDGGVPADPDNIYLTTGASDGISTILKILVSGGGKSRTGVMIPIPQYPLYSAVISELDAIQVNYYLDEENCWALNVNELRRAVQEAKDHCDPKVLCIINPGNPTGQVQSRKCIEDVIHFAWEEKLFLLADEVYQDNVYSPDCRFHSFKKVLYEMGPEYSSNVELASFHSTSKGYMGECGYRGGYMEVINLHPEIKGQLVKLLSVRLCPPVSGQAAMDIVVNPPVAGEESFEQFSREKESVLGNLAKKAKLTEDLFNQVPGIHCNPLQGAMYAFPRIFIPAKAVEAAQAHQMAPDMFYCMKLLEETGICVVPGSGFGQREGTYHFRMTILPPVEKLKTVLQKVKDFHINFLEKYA
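Fluorescence read-out: pyruvate from GPT2 turnover coupled to pyruvate oxidase, HRP and Amplex Red (0.2mM ThPP, 0.2U/mL PO and HRP, 50uM Amplex final). Substrates 250uM a-KG, 2mM L-alanine; enzyme 10ng/uL; 30 min RT.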
Starred values were filed as active, the others as inactive; i = inactive; ? = inconclusive; . = no result shown; ! = a repeat was not active; [ ] = dose if it differs, or a comment. A selection: hits, their analogues and other compounds. The true share with any hit is near 10%. Unless noted, calls follow the shape of the dose curve; as a rule, active = well fitted curve in the direction sought with a large enough effect; inconclusive = small, poorly fitted or top-dose-only effect, or another doubt; inactive = no such curve, though single readings can be large; an effect the other way counts as inactive or inconclusive. % is scaled to controls: 0 for no effect and ±100 for the full control effect; potency is read from the fitted curve at half-maximal effect.

SMILES	HEK293 tox	NIH3T3 tox	hNpr1 antagonist	Luciferase inh	GPT2 inhibitor
O=C(NC[C@H]1COCc2nc3cc(F)ccc3n21)c1ccc(Cl)cc1	71µM*	?	-10%[70.6 µM]	i	4%[88.5 µM]
Cc1cc(C)n(-c2cccc(CN(C)C(=O)c3cn(Cc4ccc(Cl)cc4)nn3)c2)n1	?	?	-25%	i	-9%
O=C(CC1CCCN(c2cnn(CC3CC3)c(=O)c2)C1)Nc1cccc(F)c1 (configuration not stated)	?	22µM*	1%	i	2%
CN1CCCCCC(O)c2cc(C(=O)N3CCN(c4ccc(F)cc4)CC3)ccc21 (configuration not stated)	45µM*	?	-27%	i	2%
O=C(NCc1cccc(F)c1)C1CN(C2CCCCC2)C(=O)N1 (configuration not stated)	-29%[172 µM]	-22%[138 µM]	.	.	2%[88.5 µM]
O=C(NCC(F)F)c1nc2cccnc2n(Cc2ccccc2)c1=O	?	?	.	.	-4%[88.5 µM]
COc1cccc(CN2C[C@@H](CO)[C@H](NC(=O)c3ccccc3)C2)c1	35µM*	?	-10%	i	i
COc1ccccc1-c1ccc(CN2CCC(NC(=O)c3ccccn3)C2)cc1 (configuration not stated)	?	?	.	.	i
COCCCNC(=O)c1cc2c(=O)[nH]c(C)cn2n1	3%	i	4%	?	i
COCCN1C(=O)c2ccccc2C(C(=O)Nc2nc3ccccc3[nH]2)C12CCCCC2 (configuration not stated)	79µM*	?	-15%	i	-5%
CCCNc1cc(N2CCC(CCC(=O)N3CCN(c4ccccc4F)CC3)CC2)ncn1	?	?	13µM*	?	i
COCC(=O)N1CC(N2C(=O)c3c(c(C)nn3-c3ccccc3)C2C2CC2)C1 (configuration not stated)	-14%[172 µM]	112µM*	.	.	.
CSc1ccc(-c2cccc(C(=O)NCC(=O)NCc3cccs3)c2)cc1	?	?	.	.	3%
O=C(Cc1ccc(F)cc1)N1CCC2(CC1)CN(Cc1ccccc1)CC2CO (configuration not stated)	45µM*	?	-28%	i	?
O=C(Nc1ccccc1)NC1CCN(Cc2cccc(-c3cccs3)c2)CC1	20µM*!	14µM*	.	.	i
O=C(NCC1CC1)[C@@H]1OCCN(C2CC2)[C@H]1c1ccccc1	-17%	-17%	.	.	-5%
CC(C)c1ccc(-c2cc(=O)c3ccccc3o2)cc1	.	.	.	.	i
COc1ccc(-c2nc(-c3c(C)noc3C)cc3cc(CN(C)C)oc23)cn1	?	50µM*	-1%[70.6 µM]	i	2%[88.5 µM]
CC(=O)Nc1cccc(-c2ncc3c(n2)OCCN(CC2CC2)C3=O)c1	-9%[172 µM]	?	0%[70.6 µM]	50µM*	i
CNC(=O)c1cc(C2CC2)nc2c1c(C1CCCN(C(=O)c3ccc(C)cc3)C1)nn2C (configuration not stated)	?	-27%	.	.	.
CNC(=O)CCn1ncc2cc(OCc3ccccc3-c3ccccc3F)ccc21	100µM*	79µM*	-20%[70.6 µM]	?	1%[88.5 µM]
O=C(c1ccc(F)cc1)N1CCC(C(=O)N2CCC(N3CCOCC3=O)CC2)CC1	-1%	-10%	.	.	i
O=C(Cc1ccccn1)NC1CCN(c2nc3ncccc3o2)C1 (configuration not stated)	-13%[172 µM]	-13%[138 µM]	.	.	i
O=C(NCc1ccc(F)cc1)c1nc(-c2ccc(Cl)cc2)c2ccccn12	?	-24%	1%	i	-4%
Cc1ccc(-c2cccc(CN3CCCC3C(=O)NCc3cccc(Cl)c3)c2)cc1Cl (configuration not stated)	40µM*	35µM*	.	.	.
SMILES	HEK293 tox	NIH3T3 tox	hNpr1 antagonist	Luciferase inh	GPT2 inhibitor
O=C(NC1Cc2ccccc2C1)c1ccc2nnc(C3CCOCC3)n2c1	-5%	-30%	.	.	.
COc1cccc(-c2cccc(C(=O)N3CCCC3C(=O)NCc3cccc(F)c3)c2)c1 (configuration not stated)	?	?	.	.	-9%
O=C(OCc1ccccc1)N1CCOCC12CCN(Cc1ccc(F)cc1)CC2	71µM*	?	-12%[70.6 µM]	i	i
COc1ccc(C(=O)N2CCC(C(=O)N3CCC(c4nc5ncccc5[nH]4)CC3)CC2)cc1	i	-6%	.	.	i
O=C(c1ccc2nnc(-c3ccc(Cl)cc3)n2c1)N1CCN(Cc2ccccc2)CC1	25µM*	28µM*	.	.	-36%
COC(=O)C1=C(C)N=C2SC=C(CC(=O)NCCc3cccs3)N2C1c1ccccc1Cl (configuration not stated)	?	?	?	i	i
C#CCNC(=O)c1nc(-c2cccc(C(F)(F)F)c2)c2ccccn12	50µM*	?	-24%[70.6 µM]	i	?
CNC(=O)c1cccc(-c2cnc(Nc3cccnc3)c3c2CCO3)c1	?	?	-2%[70.6 µM]	25µM*	i
CCCCn1c(=O)c(C(=O)NCCOC)nc2cccnc21	-1%[172 µM]	-24%[138 µM]	.	.	1%[88.5 µM]
CN(c1ccccc1)c1ccc2c(n1)CN(Cc1ccc(F)cc1)C(=O)CO2	?	89µM*	?	50µM*	-9%[88.5 µM]
CC1=C[C@@H](CNC(=O)c2cccnc2)[C@H](C(C)C)C[C@H]1CC(=O)NCc1ccccn1	-22%[172 µM]	0%[174 µM]	-1%[70.6 µM]	?	?
Cc1ccc(NC(=O)N2Cc3[nH]cnc3C[C@H]2c2nc(-c3ccc(Cl)cc3)no2)cc1	71µM*	?	?	40µM*	-11%[88.5 µM]
O=C(c1ccncc1)N1CCC(n2cc(-c3nc(-c4ccccc4)no3)nn2)CC1	?	32µM*	-29%	?	-1%
COc1ccccc1OCCC1CCN(C(=O)NCC(C)C)C1 (configuration not stated)	i	-17%	-10%	i	i
O=C(NC1CCN(Cc2ccc(-c3ccsc3)cc2)C1)c1ccccc1Cl (configuration not stated)	45µM*	?	.	.	5%
